Bioassay records as filed in PubChem.
Pf Dd2 inh – blocks in vitro growth of P. falciparum Dd2 | P. falciparum Dd2 growth, SYBR Green, 72 h | Potency, µM (titrated, usually from 28.9 µM), without a hit: at the top dose activity, negative = inhibition, actives largely listed as inhibitors | actives 4.3% (n = 120,000); active = well fitted inhibition curve with a large enough effect;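 also: plate controls were DMSO vehicle for no effect and reference drug for full effect; nearly all actives have a fitted effect of over 65% in size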
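Infected erythrocytes (Dd2, 0.3% parasitemia, 2.5% hematocrit final) are added to compound in RPMI-1640/Albumax II medium, grown 72 h at 37C in low oxygen, then lysed with saponin/Triton-X containing SYBR Green and read by fluorescence.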
An asterisk follows results filed as active; [ ] = dose if it differs, or a comment. The full list was thinned out, with hits kept by preference. Potency is read from the fitted curve at half-maximal effect.

Results for Cc1cccc(NC(=O)C2CCCN(S(=O)(=O)c3ccc4c(c3)CCCC(=O)N4)C2)c1 (stereo unspecified) ?
Pf Dd2 inh: -26%

What do the screens show for `NCc1cccc(-c2ccc(O)cc2)c1`?
Pf Dd2 inh: -20%[44.1 µM]

What do the screens show for `Cc1nn(C)c(C)c1CCC(=O)N1CC2CC(C1)[C@H]1CCCC(=O)N1C2` (stereo partly specified)?
Pf Dd2 inh: 3%

Results for CCn1cc(CN2CCCC(c3nc4c(C)cccc4[nH]3)C2)cc1C#N (stereo unspecified) ?
Pf Dd2 inh: 13µM*

What do the screens show for `COc1cc(C(=O)N2CCC[C@H]2c2nc(-c3ccccc3)no2)cc(OC)c1OC`?
Pf Dd2 inh: -30%

What do the screens show for `O=C(NCCc1cccnc1)c1ccc(-c2nnc3ccc(NC(=O)C4CCC4)cn23)cc1`?
Pf Dd2 inh: 0.4µM*

Results for CCOc1ccccc1NC(=O)N1CCCCCCNC(=O)CC1c1ccccc1 (stereo unspecified) ?
Pf Dd2 inh: -41%

How did Cn1nc(-c2ccc3ccccc3c2)cc1[C@H]1CN2CC[C@H]1C[C@@H]2CNC(=O)Nc1ccccc1 do in these assays?
Pf Dd2 inh: inactive

What do the screens show for `CCCN(C(=O)CCn1cnc2onc(-c3ccc(F)cc3)c2c1=O)c1ccccc1C`?
Pf Dd2 inh: 19%

Results for O=C(c1ccc(Cl)cc1)N1CC2(CCCN2Cc2ccc(Cl)cc2)Cc2ccccc21 (stereo unspecified) ?
Pf Dd2 inh: 10µM*

What do the screens show for `COCCN1CCCC2(CCN(C(=O)CCN(C)S(C)(=O)=O)C2)C1=O` (stereo unspecified)?
Pf Dd2 inh: 3%

How did C[C@@H]1CN(C(=O)c2ccc(Cn3cccn3)o2)CC[C@]1(C)O do in these assays?
Pf Dd2 inh: 6%

How did O=C(O)C[C@@H]1CCN(C(=O)C2CCCC2)C[C@@H]1CCN1CCN(c2ccccc2)CC1 do in these assays?
Pf Dd2 inh: inactive

How did COc1ccccc1CNC(=O)C(C)n1ccc2cc(S(=O)(=O)N3CCCC3)ccc21 (stereo unspecified) do in these assays?
Pf Dd2 inh: -19%

What do the screens show for `CCC(=O)C1=C(c2ccc(F)cc2)N(C(=O)CC)n2c(nnc2-c2ccc(OC)cc2)S1`?
Pf Dd2 inh: 3.2µM*

How did O=C(Cc1cccc(Cl)c1)NCc1ccnc2[nH]ccc12 do in these assays?
Pf Dd2 inh: -12%[44.1 µM]

What do the screens show for `CN1CCN(C(=O)CCc2ccc(=O)[nH]n2)CC12CCNC(=O)CC2` (stereo unspecified)?
Pf Dd2 inh: 4%

Results for CCOc1ccccc1CN1CCCCCCNC(=O)CC1 ?
Pf Dd2 inh: inactive

What do the screens show for `Cc1ccc(-n2nc(C(=O)N3CCN(c4cc(Cl)ccc4C)CC3)c(=O)n(C)c2=O)cc1`?
Pf Dd2 inh: 10µM*

Results for O=C(c1ccco1)N1CCCC(n2cc(-c3nc(C4CC4)no3)nn2)C1 (stereo unspecified) ?
Pf Dd2 inh: inactive

Results for COC(=O)CC1CCN(C(=O)C2CC(=O)N(c3n[nH]c4cccc(F)c34)C2)CC1 (stereo unspecified) ?
Pf Dd2 inh: -6%

How did O=C(OCCF)N1CCC(Oc2cnc3c(ccn3-c3cncnc3)c2)CC1 do in these assays?
Pf Dd2 inh: inactive

Results for COc1ccc(OC(=O)CSc2nnc(-c3ccc(F)cc3)o2)cc1 ?
Pf Dd2 inh: 14%

How did Cc1ccc(Cn2c(=O)c3cccnc3n(Cc3ccc(C)cc3)c2=O)cc1 do in these assays?
Pf Dd2 inh: -8%

What do the screens show for `COc1ccc(CCNc2ncnc3c2c(-c2ccccc2)cn3-c2cccc(Cl)c2)cc1OC`?
Pf Dd2 inh: 8.9µM*

Results for O=C(NCCCc1nc2ccccc2n1Cc1ccccc1)C1CCCCC1 ?
Pf Dd2 inh: -6%

Results for Fc1ccc(-c2noc(-c3ncn4c3COC(c3ccccc3Cl)C4)n2)cc1 (stereo unspecified) ?
Pf Dd2 inh: -21%

What do the screens show for `N#Cc1ccc(CN2CCCC(c3nc(-c4cccnc4)no3)CCNC(=O)CC2)cc1` (stereo unspecified)?
Pf Dd2 inh: 4µM*

How did Cc1nc(-c2cccs2)cc([C@H]2CN3CC[C@H]2C[C@@H]3COC(=O)Nc2cccc(C(F)(F)F)c2)n1 do in these assays?
Pf Dd2 inh: 7.9µM*

What do the screens show for `COc1ccc(CNC(=O)c2cc3c(=O)[nH]c(C)cn3n2)c(OC)c1`?
Pf Dd2 inh: inactive

Results for COc1ccc(S(=O)(=O)NC[C@H]2C[C@@H]3CCN2C[C@@H]3CN(C)Cc2ccccc2)cc1 ?
Pf Dd2 inh: 2µM*

What do the screens show for `Fc1ccccc1-c1noc(NCCc2ccc(Cl)cc2)n1`?
Pf Dd2 inh: inactive

What do the screens show for `CCN1c2cc(C(=O)Nc3cccc(Cl)c3C)ccc2C(=O)N2CCCCCC21` (stereo unspecified)?
Pf Dd2 inh: inactive

Results for Cc1nc(CCNC(=O)CC(C)C)no1 ?
Pf Dd2 inh: 19%

Results for CCN(CC)S(=O)(=O)c1ccc2oc(C(=O)Nc3cc(C)ccc3OC)c(C)c2c1 ?
Pf Dd2 inh: 37%

What do the screens show for `Cc1ccc(SC2CCN(Cc3nc(CCc4ccccc4)no3)CC2)cc1`?
Pf Dd2 inh: -16%

How did C=CCN(C)C[C@H]1CN2CC[C@H]1C[C@@H]2CNC(=O)Nc1ccccc1 do in these assays?
Pf Dd2 inh: -17%[44.1 µM]

What do the screens show for `COC[C@@H]1CN(Cc2cn(C)nc2C)C[C@H]1C(=O)N(C)C`?
Pf Dd2 inh: 10%

What do the screens show for `CCNC(=O)N1CCOc2ccc(CN3CCc4ccccc4C3)cc2C1`?
Pf Dd2 inh: inactive

Results for CC1(c2noc(C3CC3)n2)CCN(C(=O)CNc2ccc3nnc(-c4cccnc4)n3n2)CC1 ?
Pf Dd2 inh: -15%

Results for Cc1noc(C)c1Cc1ccc(C(=O)N2[C@H]3CC[C@@H]2c2cnc(-c4ccccc4)nc2C3)o1 ?
Pf Dd2 inh: 0.63µM*

Results for Cn1nccc1C(=O)N1C[C@@H](Oc2ccccc2)C[C@@H]1C(=O)N1CCOCC1 ?
Pf Dd2 inh: -8%

Results for CC(C)c1ccc(NC(=O)OC[C@H]2C[C@@H]3CCN2C[C@@H]3c2cc(C3CCCCC3)nn2C)cc1 ?
Pf Dd2 inh: -23%

Results for O=C1CC2(CCN(Cc3ccncc3)CC2)Oc2ccccc2N1c1ccccc1 ?
Pf Dd2 inh: -23%

Results for COCCC(=O)N1CCC2(CCC2OC)CC1 (stereo unspecified) ?
Pf Dd2 inh: 16%

How did CC(C(=O)NCCc1ccccc1)C1CCOCC1 (stereo unspecified) do in these assays?
Pf Dd2 inh: 14%

Results for CC(=O)NC[C@H]1C[C@@H]2CCN1C[C@@H]2c1cc(-c2ccc3ccccc3c2)nn1C ?
Pf Dd2 inh: inactive

Results for COc1cccc(C(=O)N2CCC(c3nn(C)c4c3COCC4)CC2)c1 ?
Pf Dd2 inh: 20%[5.79 µM]

What do the screens show for `CC(C)Oc1ccc2c(NC(=O)[C@H]3CCC(=O)N3)nn(Cc3ccccc3)c2c1`?
Pf Dd2 inh: -22%

Results for COc1ccc(-n2nc(C3CCCN(C(=O)c4ccccc4)C3)[nH]c2=O)cc1 (stereo unspecified) ?
Pf Dd2 inh: 11µM*

What do the screens show for `CCOCC(=O)N[C@@H]1CN(c2ncccn2)C[C@H]1CO`?
Pf Dd2 inh: 15%

What do the screens show for `CCOC(=O)C1=C(CN2CCN(c3cc(C)ccc3C)CC2)NC(=O)NC1c1ccc(Cl)cc1` (stereo unspecified)?
Pf Dd2 inh: 10µM*

How did COCC1CN(C(C)=O)CC12CCN(C(=O)c1ccc(OC)nc1OC)CC2 (stereo unspecified) do in these assays?
Pf Dd2 inh: 2%

Results for CCCNC(=O)c1c(C)nn(-c2cccc(C)c2)c1-n1cccc1 ?
Pf Dd2 inh: 45%

What do the screens show for `O=C(c1noc2c1CCCC2)N1CCOc2ccc(CN3CCN(c4ccccn4)CC3)cc2C1`?
Pf Dd2 inh: -17%
